Screens from PubChem BioAssay.
TDP1 cell noCPT = qHTS for Inhibitors of human tyrosyl-DNA phosphodiesterase 1 (TDP1): qHTS in cells in absence of CPT. DT40 Tdp1-/- hTDP1 cells, no CPT, ATP luminescence, 48 h. Potency, µM (titrated, usually from 46.2 µM), actives largely listed as inhibitors. hit rate 15% among 420,000. AID 686978, 2013; further: nearly all actives have a fitted effect of over 55% in size
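Cells were dispensed at 400 per well, compounds added by pin tool, plates incubated ≥48 hr at 37 °C, then CellTiter-Glo added for 30 min at room temperature before luminescence reading. Line: DT40 Tdp1-/- complemented with hTDP1; camptothecin omitted.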
VP16 counter = VP16 counterscreen qHTS for inhibitors of ROR gamma transcriptional activity | Drosophila S2 Gal4-VP16 UAS-luciferase, luminescence, 20 h | Potency, µM (top dose mostly 53.6 µM), actives largely listed as inhibitors | hit rate 3.5% among 310,000 | AID 2546, 2010;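 further: Gal4-VP16 expression switched on by copper sulfate through the metallothionein promoter; nearly all actives have a fitted effect of over 50% in size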
IL-1B inflam inh = qHTS for Inhibitors of Inflammasome Signaling: IL-1-beta AlphaLISA Primary Screen; hit rate 4.7% among 360,000; THP-1 LPS/ATP IL-1B secretion, AlphaLISA, 16 h; hits give low values; AID 743279, 2014; activity change, % at 57.5 µM; in the data active means activity change below about -50%; inconclusive means mostly about -30% to -49%
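THP-1 cells pretreated 1 hr with compounds (up to 57.5 uM final), then stimulated with LPS (250 ng/mL final) plus ATP (1.25 mM final); secreted IL-1B measured by AlphaLISA after 16 hr, decreased signal indicating inhibition.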
DT40 TDP1 CPT = qHTS for Inhibitors of human tyrosyl-DNA phosphodiesterase 1 (TDP1): qHTS in cells in presence of CPT; Potency, µM (highest dose often 46.2 µM), usual class: inhibitors; chicken DT40 Tdp1-/-;hTDP1 cells + 20 nM CPT, ATP luminescence, 48 h; AID 686979, 2013; hit rate 12% among 420,000; further: nearly all actives have a fitted effect of over 55% in size
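Chicken DT40 Tdp1-/- cells complemented with human TDP1, 400 cells/well, exposed to compounds plus 20 nM camptothecin for at least 48 h at 37 C; viability read as ATP content by CellTiter-Glo luminescence.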
RORg inh = qHTS for inhibitors of ROR gamma transcriptional activity; Drosophila S2 Gal4-RORgamma UAS-luciferase reporter, 20 h; hit rate 5.4% among 310,000; Potency, µM (top dose mostly 53.6 µM), usual class: inhibitors; Nuclear receptor ROR-gamma (Mus musculus), P51450; further: nearly all actives have a fitted effect of over 60% in size
Target sequence (P51450 whole entry, looked up, the tested form may be a part): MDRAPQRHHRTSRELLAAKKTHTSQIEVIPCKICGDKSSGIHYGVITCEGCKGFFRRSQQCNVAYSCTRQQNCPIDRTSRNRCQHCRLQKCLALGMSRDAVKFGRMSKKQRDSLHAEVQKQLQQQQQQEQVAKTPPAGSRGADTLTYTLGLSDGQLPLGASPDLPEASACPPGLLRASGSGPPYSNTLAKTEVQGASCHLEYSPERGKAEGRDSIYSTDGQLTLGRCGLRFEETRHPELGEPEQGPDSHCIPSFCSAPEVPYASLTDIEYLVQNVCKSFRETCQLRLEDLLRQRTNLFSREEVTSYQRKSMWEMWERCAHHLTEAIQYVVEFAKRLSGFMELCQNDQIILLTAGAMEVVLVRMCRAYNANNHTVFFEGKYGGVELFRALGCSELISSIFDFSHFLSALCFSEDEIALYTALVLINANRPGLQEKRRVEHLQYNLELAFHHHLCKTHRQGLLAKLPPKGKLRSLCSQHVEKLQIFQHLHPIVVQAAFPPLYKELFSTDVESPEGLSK
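In this cell-based reporter format, copper sulfate (700 uM final) drives Gal4–ROR gamma fusion expression from a metallothionein promoter in Drosophila Schneider cells; compounds preincubated 1 hr, reporter read after 20 hr at ambient temperature.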
LDHA block = qHTS assay for inhibitors of human lactate dehydrogenase. purified LDHA, NADH/diaphorase-resazurin fluorescence; hits give low values. activity change, % (values are at about 110 or 230 µM). hit rate 0.15% among 480,000; in the data active means activity change below about -30%; inconclusive means mostly about -25% to -30%
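Human LDH5 at 2 nM final in Tris HCl pH 7.4 with 0.06 mM NADH and 0.2 mM pyruvate, reacted 5 minutes at room temperature. Remaining NADH coupled via diaphorase/resazurin; resorufin fluorescence read at 0 and 20 minutes, normalized to enzyme-free and DMSO wells.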
Hits are given with their value; 0 = inactive; ? = inconclusive; - = no result given; ! = a repeat was not active. The list is not random: actives were taken first. Their share in the collection is about 18%. Unless noted, the call rests on the fitted dose curve; in most records, active means well fitted curve in the direction sought with a large enough effect; inconclusive means small, poorly fitted or top-dose-only effect, or another doubt; inactive means no such curve, though single readings can be large; an effect the other way counts as inactive or inconclusive.

SMILES	TDP1 cell noCPT	VP16 counter	IL-1B inflam inh	DT40 TDP1 CPT	RORg inh	LDHA block
CN(CCCC#N)CC1COc2ccccc2O1 (stereo unspecified)	-	-	-	-	-	0
COc1cc(OC)cc(C(=O)N2CCC(N3CCCC3)CC2)c1	-	-	-	-	-	0
CN(C)[C@@H](CO)c1nnc([C@H](CC(=O)O)NC(=O)C2CCNCC2)o1	0	0	0	4.6µM	0	0
CCN(CC)CCOC(=O)c1ccc(NC(=O)c2cc3c(=O)n(CC)c4ccccc4c3s2)cc1	5.2µM	-	-	5.2µM	-	0
CCOC(=O)c1c(C)oc2c1c(CN1CCN(C(=O)OCC)CC1)c(O)c1ccccc12	20.6µM	0	?	?	0	0
COc1ccc(NC(=O)CSc2nnc(NC(=O)c3ccco3)s2)cc1	0	0	0	0	0	0
O=C(N/N=C\c1cccc(OC(=O)c2ccco2)c1)c1ccc2c(c1)OCO2	?	6.31µM	0	?	14.1µM	0
CCn1c(CN2CCN(c3ccccc3)CC2)nc2c1c(=O)n(C)c(=O)n2C	-	-	-	-	-	0
Cn1nc(C(=O)NCc2nnc3n2CCCCC3)c2ccccc2c1=O	-	-	-	-	-	0
CSc1nc2ccc(NC(=O)c3c(-c4ccccc4)noc3C)cc2s1	?	0	-65	0	0	0
Cc1cccc(C)c1NC(=O)CN1CCN(CCCC(c2ccc(F)cc2)c2ccc(F)cc2)CC1	5.8µM	0	-60	7.3µM	0	0
CCOC(=O)[C@H](CCc1ccccc1)N[C@H]1CCc2ccccc2N(CC(=O)O)C1=O	21µM!	0	0	?	0	0
CC12CCC=CC1C(c1ccc(/C=C/c3ccccc3)cc1F)N(Cc1ccccc1)C2=O (stereo unspecified)	-	0	-	-	0	-
CN1CCC(N(C)C(=O)c2ccc(C(F)(F)F)cc2)CC1	-	-	-	-	-	0
Cc1cn(C2OC(COC(=O)c3ccccc3)C(O)C2O)c(=O)[nH]c1=O (stereo unspecified)	0	0	0	0	0	0
COc1ccc(-n2ncc(C(C)NS(=O)(=O)c3cc(C)sc3C)c2C)cc1 (stereo unspecified)	16.4µM	-	0	?	-	0
Cc1ccccc1SCC(=O)NCC(c1ccc(F)cc1)N1CCOCC1 (stereo unspecified)	?	-	0	?	-	0
COc1ccc(NC(=O)/C(C#N)=C\c2ccc(N3CCOCC3)o2)cc1	21µM	?	0	?	0	0
Cc1nc2ccc(C(=O)NC(C)c3ccccc3)cc2nc1C (stereo unspecified)	-	-	-	-	-	0
CC(C)c1nnc(NC(=O)CCC(=O)NC2CCCc3ccccc32)s1 (stereo unspecified)	15µM	0	0	?	0	0
O=C(Nc1c(C(=O)Nc2ccc(F)cc2)oc2ccccc12)c1cc2ccccc2o1	18.4µM	-	-	?	-	0
Cc1nc(Cl)cc(N/N=C/c2ccc(O)cc2O)n1	20.6µM	?	0	?	?	0
COC(=O)C1(C(=O)OC)C(c2ccccc2)CC(=O)CC1c1ccccc1 (stereo unspecified)	-	-	-	-	-	0
Cc1ccc(N2CCN(Cc3nnc(-c4ccc5c(c4)OCO5)o3)CC2)c(C)c1	23.1µM	-	-	?	-	0
CN(C)S(=O)(=O)c1cccc(NC(=S)N/N=C/c2cccc(O)c2)c1	0	?	0	?	8.91µM	0
SMILES	TDP1 cell noCPT	VP16 counter	IL-1B inflam inh	DT40 TDP1 CPT	RORg inh	LDHA block
CCc1ccc(OCCNC(=O)c2ccccc2SCc2ccc(F)cc2)cc1	26µM	0	0	?	0	0
CCc1ccc(/C=C2\SC(=S)N(CCCC(=O)N3CCN(C)CC3)C2=O)cc1	?	-	-55.3	?	-	0
COc1ccc(CCNC(=O)c2cc3c(=O)[nH]c4ccc(C)cc4c3s2)cc1OC	11.6µM	-	-	13µM	-	0
O=C1c2ccccc2S(=O)(=O)N1Cc1nc(-c2ccc(Cl)cc2Cl)cs1	-	-	-	-	-	0
O=C(COc1ncnc2sc3c(c12)CCC3)N1CCc2ccccc2C1	-	-	-	-	-	0
CCOC(=O)C(O)(NC(=O)NC(C)=O)C(F)(F)F (stereo unspecified)	-	-	-	-	-	0
CN(C)C(=O)c1c(F)cccc1F	-	-	-	-	-	0
CCc1nc2ccc(C(=O)N(C)Cc3ccccc3)cn2c1N(C)CCCc1ccccc1	13µM	-	0	?	-	0
NS(=O)(=O)c1cccc(NC(=O)CSc2ncnc3ccccc23)c1	?	0	0	0	0	0
CCn1c(=O)c2sccc2n2c(CCCC(=O)N3CCN(c4cc(Cl)ccc4C)CC3)nnc12	8.2µM	-	-	12µM	-	0
Cc1ccc(C)c(NC(C)C(=O)N(C)Cc2cccc(F)c2)c1 (stereo unspecified)	-	-	-	-	-	0
CCOc1ccccc1O[C@H](c1ccccc1)[C@H]1CNCCO1	18.8µM	-	0	29.9µM	-	0
C=CCN1C(=O)C(Cc2ccc(Br)cc2)S/C1=N\N=C\c1ccco1 (stereo unspecified)	?	0	0	0	14.1µM	0
CCOc1ccc(N(C)S(=O)(=O)c2ccc(-c3ccc(=O)[nH]n3)s2)cc1	0	0	0	0	0	0
Cc1cc(C(=O)N/N=C/c2ccc[nH]2)no1	18µM	11µM	0	?	10µM	0
Cc1ccc(CNC(=O)C2CCN(c3ncnc4c3nc3n4CCCCC3)CC2)cc1	0	-	-	0	-	0
CCOC(=O)c1nnn2c1nc(N1CCCCC1)c1ccccc12	?	0	-	?	0	0
CCc1ccc(Oc2ccc(C#N)c(C#N)c2)cc1	-	-	-	-	-	0
CC(=O)N/N=C(\N)c1nonc1N	0	0	0	0	0	0
CCOC(=O)c1c(S(=O)(=O)N2CCCC(C(=O)N3CCN(c4cc(C)ccc4C)CC3)C2)c(C)n(C)c1C (stereo unspecified)	9.2µM	-	-	8.2µM	-	0
COc1ccc(N2CCN(c3nc(NCCc4ccc(OC)c(OC)c4)nc(OC)n3)CC2)cc1	4.6µM	0	?	6.5µM	0	0
O=C(CCN1C(=O)/C(=C\c2cccc(Br)c2)SC1=S)NCCCN1CCOCC1	?	0	0	?	0	0
C[C@H]1CN([C@@H](C)CO)C(=O)c2cccc(NC(=O)Nc3ccc(C(F)(F)F)cc3)c2O[C@H]1CN(C)C	?	-	0	21µM	-	0
CCCn1c(=O)n(CC(=O)Nc2ccccc2OCC)c(=O)c2c1nc(C)n2CCOC	-	-	-	-	-	0
Cc1ccccc1C(=O)NC(=S)NCc1ccccc1	?	7.08µM	0	0	6.31µM	0
CCOc1cc(NC(=O)c2ccccn2)c(OCC)cc1NC(=O)c1cccc(C)c1	1.84µM	0	0	4.11µM	0	0
CC1(C(=O)Nc2ccccc2Br)CCN1C(=O)Cc1ccc(Cl)cc1Cl (stereo unspecified)	16.4µM	-	0	23.1µM	-	0
